Results from the supplement of paper PMC12494721.
Where a name gives a salt, the structure may show the parent alone.

tested on: Klebsiella aerogenes DSM 30053; assay: fold change of Putrescine concentration vs plate DMSO controls (fold change (ratio)); higher = more amine produced, active = hit call of the paper (significant change in both replicates, either direction); conditions: incubation time: 27 h, anaerobic, 37 °C;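 for the amine columns active = adjusted P below 0.05 in both replicates with a change the same way and a mean fold change under 0.8 or over 1.25; inactive = the rest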
Method in brief: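 Amine values are fold changes relative to DMSO-only wells on the same plate. They derive from 27 h, 37 °C anaerobic mGAM cultures of four gut bacterial strains in 80 µL wells, dosed at 20 µM final, or 50 µM final for sweeteners. Extraction of the whole culture, LC–triple-quadrupole MS in dynamic MRM mode, external calibration curves and within-batch drift correction were used, with 2 biological replicates averaged.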

Fold change of Putrescine concentration, inactive:
Cc1ccc(-c2ncc(Cl)cc2-c2ccc(S(C)(=O)=O)cc2)cn1 [Etoricoxib] (20 µM) 0.959
Clc1ccc(CO/N=C(\Cn2ccnc2)c2ccc(Cl)cc2Cl)c(Cl)c1 [Oxiconazole nitrate] (20 µM) 1.05
NCc1ccc(S(N)(=O)=O)cc1 [Mafenide hydrochloride] (20 µM) 1.02
c1ccc(-c2ccc(C(c3ccccc3)n3ccnc3)cc2)cc1 (stereo not given) [Bifonazole] (20 µM) 1.01
OC[C@H]1O[C@@H](O[C@H]2[C@H](O)[C@@H](O)[C@H](O)O[C@@H]2CO)[C@H](O)[C@@H](O)[C@H]1O [Lactose] (50 µM) 1.01
CC(CNC1CCCCC1)OC(=O)c1ccccc1 (stereo not given) [Hexylcaine hydrochloride] (20 µM) 0.988
CN(C)CCc1c[nH]c2ccc(Cn3cncn3)cc12 [Rizatriptan benzoate] (20 µM) 1.01
CC[N+]1(CC)CCC(=C(c2ccccc2)c2ccccc2)C1C (stereo not given) [Prifinium Bromide] (20 µM) 1
COc1ccc(C(=O)c2ccc(C)cc2)c(O)c1 [Mexenone] (20 µM) 1.01
CC(C)NCC(O)COc1ccc(CCOCC2CC2)cc1 (stereo not given) [Betaxolol hydrochloride] (20 µM) 0.994
COc1cc(N)cn[n+]1-c1ccccc1 [Amezinium metilsulfate] (20 µM) 0.98
C[C@H](NCc1ccc(OCc2cccc(F)c2)cc1)C(N)=O [Safinamide] (20 µM) 1
CC#C[C@]1(O)CC[C@H]2[C@@H]3CCC4=CC(=O)CCC4=C3[C@@H](c3ccc(N(C)C)cc3)C[C@@]21C [Mifepristone] (20 µM) 1.02
O=C1CCC(N2C(=O)c3ccccc3C2=O)C(=O)N1 (stereo not given) [Thalidomide] (20 µM) 1.02
CCCC(=O)Nc1ncnc2c1ncn2[C@@H]1O[C@@H]2COP(=O)(O)O[C@H]2[C@H]1OC(=O)CCC [Bucladesine sodium salt] (20 µM) 0.983
CCOC(=O)C1=C[C@@H](OC(CC)CC)[C@H](NC(C)=O)[C@@H](N)C1 [Oseltamivir phosphate] (20 µM) 1
Brc1c(NC2=NCCN2)ccc2nccnc12 [Brimonidine L-tartrate] (20 µM) 0.971
CC(C)(C)NC[C@H](O)COc1nsnc1N1CCOCC1 [Timolol maleate salt] (20 µM) 1.01
O=C(CCCN1CCC(O)(c2ccc(Cl)cc2)CC1)c1ccc(F)cc1 [Haloperidol] (20 µM) 1
OC[C@@H](O)[C@H](O)[C@@H](O)CO [Xylitol] (50 µM) 1.19
Cc1cnc(C(=O)NCCc2ccc(S(=O)(=O)NC(=O)NC3CCCCC3)cc2)cn1 [Glipizide] (20 µM) 0.998
Fc1ccc([C@@H]2CCNC[C@H]2COc2ccc3c(c2)OCO3)cc1 [Paroxetine hydrochloride] (20 µM) 0.991
Nc1nnc(-c2cccc(Cl)c2Cl)c(N)n1 [Lamotrigine] (20 µM) 1.02
Oc1c(Cl)cc(Cl)c(Cl)c1Cc1c(O)c(Cl)cc(Cl)c1Cl (20 µM) 1.01
Cc1c(Nc2ncccc2C(=O)O)cccc1C(F)(F)F [Flunixin meglumine] (20 µM) 0.959
COc1c(O)cc2c(c1O)[C@@H]1O[C@H](CO)[C@@H](O)[C@H](O)[C@H]1OC2=O [Bergenin] (20 µM) 0.997
Nc1c(CC(=O)O)cccc1C(=O)c1ccc(Br)cc1 [Bromfenac] (20 µM) 1
CNC[C@H](O)[C@@H](O)[C@H](O)[C@H](O)CO [Meglumine] (20 µM) 0.979
O=C(Nc1ccc([N+](=O)[O-])cc1Cl)c1cc(Cl)ccc1O [Niclosamide] (20 µM) 1.03
CN1CCN2c3ncccc3Cc3ccccc3C2C1 (stereo not given) [Mirtazapine] (20 µM) 0.983
